# Experimental data as given in PubChem BioAssay.
# Values joined by “and” are separate entries in the source; they are usually repeats but may differ in a detail not shown here. Identical values can stand only once.
# Tested on: not listed separately
# Test: small-molecule microarray binders of probe aNog, primary screen, biochemical, biotinylated probe, 635/667 nm fluorescence (AID 1115);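 further: probe is biotinylated aNog protein used at 0.15 µg/mL for 1 h at 4 C; z-score combines 667 nm fluorescence of each spot with its signal to noise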
# Details: higher = more signal
row,Structure (SMILES),composite z-score
1,CC(C)CON=C1C[C@@H](O)[C@@H](O)[C@@H]2[C@@H]3C(=O)N(c4cccc(Oc5ccccc5)c4)C(=O)[C@@H]3CC[C@H]12,-0.5
2,C=C[C@@H](OC)[C@H](O)c1ccc(OCCO)cc1,-0.501 and -0.393
3,CC(CO)N1C(=O)[C@@H]2C3C(=O)OCCC=C[C@H]3OC23C=CCN(c2ccc(Cl)cc2)C(=O)[C@@H]13 (stereo partly drawn),0.0473 and 0.61
4,C=CCN(CCCCC)C(=O)C1N(CCOCCO)C(=O)C2C(C(=O)O)C3C=CC21O3 (stereo not drawn),-0.149 and -0.201
5,C=CCN(C(=O)C1N(CCCCCCO)C(=O)C2C(C(=O)O)C3C=CC21O3)C(C)(C)C (stereo not drawn),-0.176 and 0.338
6,COC(=O)C1=C(C)N(Cc2ccccc2)C2=C(C(C)=O)C[C@@](O)(C(=O)OC)C(=O)N2[C@@H]1c1ccccc1,0.127 and -0.247
7,C=CCN(C(=O)C(c1cccs1)N(CCOCCO)C(=O)/C=C\C(=O)O)C(C)(C)C (stereo not drawn),-0.0689 and 0.106
8,COC(=O)C1=C(C)N(Cc2ccccc2)[C@]23O[C@](C(=O)OC)(C(=O)N2[C@@H]1c1ccccc1)[C@@H](C(=O)OC)[C@H]3C(=O)OC,-0.394 and -0.255
9,C=C[C@H](C)[C@@H](O)c1ccc(OCCO)cc1,-0.194 and -0.381
10,C=CCN(CCCC)C(=O)C1N(c2c(Cl)cccc2CO)C(=O)C2C(C(=O)O)C3C=CC21O3 (stereo not drawn),0.0107 and 0.242
11,CCCNC(=O)OC[C@H]1O[C@H](CCON=C(C)CCN2CCc3nc(-c4ccccc4)c(-c4ccccc4)cc3C2)C=C[C@@H]1Oc1ccc(OC)cc1,-0.321
12,COC(=O)c1c2oc(c1C(=O)OC)C(=O)N[C@@H](Cc1ccccc1)Cn1cc(nn1)C1(CCCCC1)NC(=O)N[C@H](CO)CC2,-0.0604 and 0.149
13,C=CCN(Cc1ccccc1)C(=O)C(c1cccs1)N(C(=O)/C=C\C(=O)O)c1ccc(CCO)cc1 (stereo not drawn),-0.4 and -0.118

# Biological target: Torsin-1A-interacting protein 1 (Homo sapiens) (UniProt Q5JTV8)
# Test: LAP1 binders from COS7 cell lysate, primary screen, small-molecule microarray, 635/667 nm fluorescence (AID 1116)
# Details: COS7-hLAP1 lysate binding, 635 nm fluorescence, higher = more signal
# Chain of Torsin-1A-interacting protein 1 (Homo sapiens) (Q5JTV8 whole entry, looked up): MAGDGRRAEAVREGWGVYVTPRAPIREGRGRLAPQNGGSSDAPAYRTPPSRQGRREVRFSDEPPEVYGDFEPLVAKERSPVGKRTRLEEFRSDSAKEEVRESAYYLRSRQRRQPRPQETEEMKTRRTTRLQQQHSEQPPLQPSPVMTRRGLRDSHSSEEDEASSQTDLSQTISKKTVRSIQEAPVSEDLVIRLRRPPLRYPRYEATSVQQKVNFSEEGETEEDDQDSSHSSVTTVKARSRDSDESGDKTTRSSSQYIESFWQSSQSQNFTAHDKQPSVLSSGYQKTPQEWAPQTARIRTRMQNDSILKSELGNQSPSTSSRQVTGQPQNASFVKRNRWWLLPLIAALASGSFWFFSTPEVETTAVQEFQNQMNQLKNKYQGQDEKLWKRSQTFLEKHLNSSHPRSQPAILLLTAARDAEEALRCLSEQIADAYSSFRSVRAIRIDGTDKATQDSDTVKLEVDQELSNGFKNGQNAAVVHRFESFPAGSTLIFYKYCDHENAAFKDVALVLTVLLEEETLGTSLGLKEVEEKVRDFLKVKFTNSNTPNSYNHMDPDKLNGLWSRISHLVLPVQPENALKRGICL
row,Structure (SMILES),composite z-score
1,C[N+](C)(C)CCCCNC(=O)[C@H]1C[C@H]2C(=O)N[C@@H](CCCC[N+](C)(C)C)C(=O)N2[C@H]1c1ccc(O)cc1,0.699 and 0.0645
2,CO[C@@H]1COC(=O)[C@H](Cc2ccccc2)NC(=O)CC=C[C@@H](C)[C@H](OC)COC(=O)[C@@H](C)NC(=O)CC=C[C@H]1C,0.596 and -0.19
3,CCOC(=O)c1ccc(NC(=O)O[C@H]2[C@H](OC(=O)Nc3ccccc3)[C@H](OC(=O)Nc3ccccc3)[C@@H](OC)O[C@@H]2CO)cc1,1.74 and 1.88
4,CC(C)OC(=O)C=C1C[C@@H](c2ccccc2)O[C@@H](c2ccccc2)O1,1.3 and 1.28
5,C=CCN(C(=O)C1N(CCOCCO)C(=O)C2C(C(=O)O)C3C=CC21O3)c1ccc(OC)cc1 (stereo not drawn),1.38 and -0.149
6,CCCC[C@@H]1CN2[C@H](c3ccc(Br)cc3)[C@@H](C)CC[C@H]2C(=O)O1,0.0737 and 0.259
7,COC(=O)[C@@]1(Cc2ccc(OC)cc2)[C@H]2c3cc(C(=O)N(C)C)n(Cc4ccc(O)c(OC)c4)c3C[C@H]2CN1C(=O)c1ccccc1,2.63 and 1.12
8,CCOC(=O)NN=C1C[C@@H](O)[C@@H](O)[C@@H]2[C@@H]3C(=O)N(Cc4ccc5c(c4)OCO5)C(=O)[C@@H]3CC[C@@H]12,0.629
9,C=CCN(CCCC)C(=O)C(c1cccs1)N(CCOCCO)C(=O)/C=C\C(=O)O (stereo not drawn),1.2 and 1.09
10,C=CCN(CCCCC)C(=O)C(c1cccs1)N(C(=O)/C=C\C(=O)O)c1c(Cl)cccc1CO (stereo not drawn),2.83 and -1.08
11,CC(CO)N1C(=O)[C@@H]2C3C(=O)OCCC=C[C@H]3OC23C=CCN(c2ccc4ccccc4c2)C(=O)[C@@H]13 (stereo partly drawn),2.61 and 1.05
12,C=C[C@@H](C)[C@@H](O)c1ccc(O)c2ccccc12,-0.802 and 0.0066
13,C=CCN(C(=O)C1N(CCCCCCO)C(=O)C2C(C(=O)O)C3C=CC21O3)c1ccc(OC)cc1 (stereo not drawn),2.83 and 1.74
14,CC[C@@H]1C(Sc2ccccc2)C(C(=O)O)[C@H](c2ccc(C)cc2)N1S(=O)(=O)c1ccc(C)cc1 (stereo partly drawn),1.06 and 1.19
15,CC(C)=NO[C@@H](C)c1cc(-c2c(C)cc(C)cc2C)no1,0.1
16,C[N+](C)(C)CCCCCCNC(=O)[C@H]1C[C@H]2C(=O)N[C@@H](CCCC[N+](C)(C)C)C(=O)N2[C@H]1c1ccc(O)cc1,-0.0201 and -0.413
17,C=CCN(C(=O)C(c1cccs1)N(C(=O)/C=C\C(=O)O)c1ccc(CCO)cc1)C(C)(C)C (stereo not drawn),3.3 and 2.33
18,C=C[C@@H](OC)[C@H](O)c1ccc(OC)c(O)c1,0.0742 and 0.111
19,C#CCCCON=C1C[C@@H](O)[C@@H](O)[C@@H]2[C@@H]3C(=O)N(C4CCCCC4)C(=O)[C@@H]3CC[C@H]12,0.104
20,CC(C)N1CC=CC23O[C@@H]4C=CCCOC(=O)C4[C@H]2C(=O)N(C(C)CO)[C@@H]3C1=O (stereo partly drawn),1.62 and 0.0015
